High-throughput results as filed in PubChem BioAssay.
Hits are enriched below; roughly 3.4% of the tested compounds scored in any of these assays.
PG9 Ab binder – small molecules binding HIV-1 gp120 antibody PG9; 360,000 compounds, 0.43% hits; inhibition, % at 6.7 µM; AID 624416; TR-FRET gp120-PG9 antibody binding; in the data active = inhibition above about 8.5%
FXN GAA850 act – frataxin GAA850 promoter activation | HEK293 lucGAA850 FXN promoter luciferase reporter, 24 h; percent of 10 µM SAHA response | activation, % at 6 µM | 360,000 compounds, 0.56% hits;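 active = activation above the average of all compounds screened plus 3 SD, cutoff fixed separately per campaign, cut at about 7.5% in these data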;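 note: 0% = DMSO wells and 100% = 10 µM SAHA wells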
HSF1 inh – HSF1 inhibition; NIH3T3-HGL HSE-luciferase, MG132-induced, luminescence 8 h; stronger effect = lower value; activity change, negative = inhibition, % at 7.5 µM (by protocol); 300,000 compounds, 0.77% hits;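 active = more than half of replicate wells show activity change below -50%, luminescence cut by over half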;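 note: luciferase reports HSF-1 transcriptional activity via heat shock element; 0% = median of DMSO wells and -100% = zero luminescence signal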
SMARCA2 activ – activators of SMARCA2 function | activation, % at 9.1 µM | MG213 cells, MMTV-luciferase reporter, dexamethasone, overnight | 370,000 compounds, 1% hits; in the data active = activation above about 7.8%;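 note: 0% = vehicle wells and 100% = reference activator wells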
AI-2 QS mod – modulates the Vibrio harveyi AI-2 quorum sensing system. AID 2094. 300,000 compounds, 0.4% hits. Vibrio harveyi JMH597 AI-2 luminescence/OD600 ratio, 9 h; stronger effect = lower value; strain lacks LuxN and CqsS sensors; 0 = neutral-control median. activity change, % at 7.5 µM; in the data active = activity change below about -75%, passing the limit was not always enough;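 note: luminescence divided by OD600 gain over 9 h not by final OD600 alone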
HSP90 refold inh – HSP90 refolding inhibition in rabbit reticulocyte lysate; luciferase refolding luminescence, 3 h; inhibition, % at 5.6 µM; 290,000 compounds, 0.91% hits; AID 1789;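 active = inhibition above the screen-wide mean plus 3 SD, computed separately per campaign, cut at about 16% in these data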;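 note: 0% = DMSO wells and 100% = 60 µM geldanamycin wells; inhibitors lower the luminescence because luciferase stays unfolded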
GAA30 FXN cntr – activates GAA30 frataxin promoter, counter-screen for GAA850 activators; shares compounds with FXN GAA850 act; HEK293 lucGAA30 FXN promoter luciferase, 24 h; DMSO = 0%, 5 µM ipriflavone = 100%; activation, % at 6 µM; 1,900 compounds, 66% hits; AID 588350;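 active = mean activation above the mean of solvent-only control wells plus 3 SD, cut at about 22% in these data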;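 note: counterscreen of GAA850 promoter hits where activity marks nonselective or luminescence artifacts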
FXN GAA850 conf – confirmation of GAA850 frataxin (FXN) promoter activators; shares compounds with FXN GAA850 act; HEK293 lucGAA850 FXN promoter luciferase reporter, 24 h; 100% = activation by SAHA; activation, % at 6 µM; 1,900 compounds, 86% hits; AID 588351;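 active = mean activation above a set limit taken from the primary screen, cut at about 8% in these data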;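 note: 0% = DMSO wells and 100% = 10 µM SAHA wells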
SMARCA2 conf – SMARCA2 activation, confirmation screen; shares compounds with SMARCA2 activ; MG213 cells, MMTV-luciferase with dexamethasone, luminescence, overnight; MG213 cells expressing E1A, Rb sequestered; DMSO wells 0%, reference activator 100%; activation, % at 9.1 µM; 3,500 compounds, 30% hits; AID 652260;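 active = activation above its plate's cutoff, the mean activation of tested wells plus 3 SD, cut at about 7.9% in these data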
VP16 Luc act – GAL4-VP16 reporter activation counter-screen; shares compounds with SMARCA2 activ; HEK293 GAL4-VP16 pG5luc reporter, luciferase luminescence; scaled: DMSO wells 0%, SAHA wells 100%; activation, % at 9.1 µM; 3,500 compounds, 41% hits; AID 686939;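 active = activation above the solvent-only control well mean plus 3 SD, averaged across control plates, cut at about 5.2% in these data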
Numbers without * were called inactive; . = no result shown.

SMILES	PG9 Ab binder	FXN GAA850 act	HSF1 inh	SMARCA2 activ	AI-2 QS mod	HSP90 refold inh	GAA30 FXN cntr	FXN GAA850 conf	SMARCA2 conf	VP16 Luc act
Clc1ccc(-c2nnc(-c3ccco3)o2)cc1	-1.5	11.6*	.	12.9*	5.6	0.1	107.9*	40.7*	8.0*	8.3*
COc1ccc(/C=C(/C(=O)c2cccs2)N2C=CC=CC2=C(C#N)C#N)cc1	0.1	13.6*	98.6	14.7*	69.9	-0.7	-1.2	21.6*	-14.1	10.8*
COC(=O)[C@]12C[C@H](CC(=O)NCc3cccc(C(F)(F)F)c3)C(=O)N(Cc3cccc4ccccc34)C1=C[C@H](C(C)(C)C)O[C@@H]2C	.	.	.	-3.5	.	.	.	.	.	.
CCNCC(=O)Nc1ccc(N2CCOCC2)cc1	-1.9	3.2	18.4	-2.6	-6.7	1.0	.	.	.	.
Cc1ccsc1/C=C/c1ccc2ccccc2n1	-1.1	6.1	-23.6	4.1	8.7	9.2	.	.	.	.
COc1ccc(-c2cc(-c3cc(C)ccc3O)[nH]n2)cc1	-1.7	12.9*	251.8	16.4*	-0.4	-1.5	53.5*	45.6*	17.5*	5.8*
O=S1(=O)c2ccc(N3CCC[C@H]3CO)cc2O[C@@H]2CCN1C2	.	.	.	-1.7	.	.	.	.	.	.
COc1ccc(C2=Nn3c(nnc3C3CCCCC3)SC2)cc1OC	-0.3	13.1*	-0.9	13.7*	41.5	1.8	13.8	13.2*	13.6*	7.3*
CCc1ccc(CCC(=O)Nc2ccc(C(=O)O)cc2)o1	-0.9	1.1	-3.7	2.1	-53.9	0.5	.	.	.	.
Cc1cc2c([nH]c3ccccc32)c2c1OC(C)(C)C=C2	-5.2	8.2*	31.3	8.3*	-1.6	.	123.5*	46.2*	14.4*	7.9*
Cc1ccsc1/C=C/c1ccc2cccc(O)c2n1	-0.6	8.5*	46.3	13.0*	26.2	1.8	4.4	24.4*	-9.5	19.1*
Nc1nc(Nc2ccccc2)sc1C(=O)c1ccccc1	-1.4	21.8*	25.2	10.6*	6.2	2.1	102.4*	107.3*	12.1*	8.1*
CCCCCCCCN1C(=O)[C@@H](CC(=O)NCC2CCCCC2)C[C@@]2(C(=O)OC)C1=C[C@H](COCc1ccccc1)O[C@@H]2C	.	.	.	-1.8	.	.	.	.	.	.
CCOC(=O)Nc1ccc2c(c1)C(=NNC(=S)NC)c1ccccc1-2	-1.8	13.7*	.	9.8*	.	.	48.1*	20.2*	16.2*	8.4*
CCCCNc1nc(N)nc(-c2cc(Cl)ccc2O)n1	1.1	14.0*	12.9	17.4*	2.8	-2.1	132.8*	73.0*	13.5*	13.2*
COC(=O)[C@]12C[C@H](CC(=O)N3CCN(C(=O)C4CC4)CC3)C(=O)N(Cc3ccccc3)C1=C[C@H](C1CCCC1)O[C@@H]2C	2.0	.	.	-0.4	.	.	.	.	.	.
COc1cccc2sc3cc(C#CC4(O)CCCCC4)ccc3c(=O)c12	-1.8	4.7	.	5.3	.	.	.	.	.	.
O=C(N/N=C/C(Br)=C/c1ccccc1)c1ccccc1F	-2.8	8.5*	179.0	12.9*	31.8	-3.1	109.8*	42.2*	11.2*	12.0*
O=C(O)c1cn(Cc2ccccc2)c2ccccc2c1=O	0.6	-1.8	-1.4	2.6	12.4	-2.7	.	.	.	.
CC1(C)OC(=O)C2=C(CC(CCc3ccccc3)OC2c2ccc(F)cc2)O1 (stereo not drawn)	0.9	.	.	-3.7	.	.	.	.	.	.
O=C(/C=C/c1cc([N+](=O)[O-])ccc1OC(F)F)Nc1ccc(OC(F)F)cc1	-1.7	1.9	-11.3	0.7	17.3	1.8	.	.	.	.
Cc1nc(NC(=O)C2CC2)sc1C(=O)Nc1ccccc1	-0.7	1.3	4.6	4.0	9.4	-0.6	.	.	.	.
CC1CCN(c2ccc(C(=O)O)cc2NS(=O)(=O)c2ccccc2[N+](=O)[O-])CC1	.	.	.	-1.0	.	.	.	.	.	.
C=CCCC1CN(Cc2ccc(OC)cc2)S(=O)(=O)c2c(cccc2N2CCCCC2)O1 (stereo not drawn)	-0.2	.	.	-2.9	.	.	.	.	.	.
C[C@@H]1CCCN1c1cccc2c1S(=O)(=O)N1CC[C@@H](C1)O2	.	.	.	-2.5	.	.	.	.	.	.
SMILES	PG9 Ab binder	FXN GAA850 act	HSF1 inh	SMARCA2 activ	AI-2 QS mod	HSP90 refold inh	GAA30 FXN cntr	FXN GAA850 conf	SMARCA2 conf	VP16 Luc act
Cc1ccc(C(=O)c2sc3nc4c(cc3c2N)CCC4)cc1	0.8	8.4*	17.3	9.1*	23.8	0.6	100.0*	40.8*	8.4*	8.3*
Cn1c(=NC(=O)c2cccc([N+](=O)[O-])c2)sc2ccccc21	1.2	9.1*	29.8	8.7*	5.3	-0.7	120.5*	36.2*	6.3	13.6*
COc1ccc(-c2nn3c(C4CCCCC4)nnc3s2)cc1OC	-2.6	12.5*	-10.2	12.3*	14.5	-1.7	12.9	9.7*	7.3	4.2
Cc1ccc(Nc2nc3ccccc3[nH]2)nc1	-2.9	9.4*	23.9	8.7*	-3.6	2.7	85.6*	42.5*	6.5	19.1*
CC(C)(C)[C@@H]1C=C(C(=O)O)O[C@H](OCCCCO)C1	0.7	1.3	-2.1	2.1	5.2	.	.	.	.	.
COc1ccc(C(=O)c2sc(Nc3ccccc3F)nc2N)cc1	0.3	8.1*	5.9	15.8*	29.7	-3.8	81.4*	42.5*	10.8*	11.6*
CCCCN1CC[C@H](C)Oc2cc(Br)ccc2S1(=O)=O	.	.	.	-1.6	.	.	.	.	.	.
Oc1cccc2ccc(/C=C/c3cccs3)nc12	-3.9	11.2*	23.7	12.9*	36.8	0.2	35.2*	23.8*	-1.9	22.5*
CCOc1cccc(C(=O)Nc2ccc(N(CC)CC)cc2)c1	-2.9	1.6	10.6	-6.6	13.0	-3.9	.	.	.	.
O=c1c(Cl)c(NCCCO)cnn1-c1nc2ccccc2[nH]1	0.8	29.3*	53.7	21.5*	19.4	3.7	61.1*	54.5*	17.5*	17.7*
COc1ccnc(Oc2ccc3ccccc3c2)c1C#N	-1.7	8.2*	-2.6	14.0*	24.8	-1.2	82.3*	24.9*	5.6	7.9*
Cn1nc(N)c2ncc(-c3ccc(Cl)cc3)nc21	-2.5	9.7*	.	9.1*	.	.	98.5*	30.1*	8.9*	7.7*
CC1(C)C2CC=C(/C=N/NC(=S)Nc3cccnc3)C1C2 (stereo not drawn)	0.0	0.2	-8.6	-0.8	5.9	-0.7	.	.	.	.
CC1(C(=O)O)CCN1C(=O)c1cccc(C(F)(F)F)c1 (stereo not drawn)	0.6	-2.1	.	-0.8	.	.	.	.	.	.
